ASM inhibitor = human S-ASM enzyme inhibition. placental ASM, HMU-PC fluorogenic substrate, 60 min. Potency, µM (top dose mostly 57.5 µM), hits mostly inhibitors. 340,000 compounds, 0.006% hits. AID 504937
Target sequence (P17405 47-631 limits assumed): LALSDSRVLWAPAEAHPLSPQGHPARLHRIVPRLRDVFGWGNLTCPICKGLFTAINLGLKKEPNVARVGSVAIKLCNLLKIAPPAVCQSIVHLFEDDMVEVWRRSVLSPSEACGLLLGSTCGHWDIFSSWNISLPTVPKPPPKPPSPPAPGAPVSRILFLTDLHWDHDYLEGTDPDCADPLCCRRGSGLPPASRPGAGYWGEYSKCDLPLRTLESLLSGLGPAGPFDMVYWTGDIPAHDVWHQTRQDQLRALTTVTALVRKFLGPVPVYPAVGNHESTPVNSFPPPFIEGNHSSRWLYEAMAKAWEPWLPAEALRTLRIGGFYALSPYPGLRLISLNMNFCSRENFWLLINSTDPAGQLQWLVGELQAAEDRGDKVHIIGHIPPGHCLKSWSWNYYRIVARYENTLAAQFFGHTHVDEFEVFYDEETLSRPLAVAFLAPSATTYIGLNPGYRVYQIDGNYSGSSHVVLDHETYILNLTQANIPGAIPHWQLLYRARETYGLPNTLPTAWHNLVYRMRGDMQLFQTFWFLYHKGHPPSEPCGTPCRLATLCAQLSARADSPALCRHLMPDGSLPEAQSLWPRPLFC
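Fluorogenic HMU-PC substrate (9 uM final) is turned over by placental ASM in 60 min at 37 C after a 10 min compound preincubation. Reaction ended by alkaline stop (pH 10), with fluorescence read at 386/447 nm.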
IL1B secr inh = inflammasome signaling inhibition, IL-1 beta readout; THP-1 LPS/ATP IL-1B secretion, AlphaLISA, 16 h; active compounds read low; activity change, % at 57.5 µM; 360,000 compounds, 4.7% hits; AID 743279; in the data active = activity change below about -50%; inconclusive = mostly about -30% to -49%
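THP-1 cells pretreated 1 hr with compounds (up to 57.5 uM final), then stimulated with LPS (250 ng/mL final) plus ATP (1.25 mM final); secreted IL-1B measured by AlphaLISA after 16 hr, decreased signal indicating inhibition.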
TDP1 cell CPT = DT40-hTDP1 cell growth loss with CPT. chicken DT40 Tdp1-/-;hTDP1 cells + 20 nM CPT, ATP luminescence, 48 h. Potency, µM (doses to about 46.2 µM), usual class: inhibitors. 420,000 compounds, 12% hits. AID 686979; also: nearly all actives have a fitted effect of over 55% in size
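Chicken DT40 Tdp1-/- cells stably complemented with human TDP1 were seeded at 400 cells/well in medium containing 20 nM camptothecin, exposed to pin-transferred compounds, and grown at 37 °C for at least 48 hr. Viability was read as ATP luminescence.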
HepG2 viability = counter-screen for TGF-b inhibitors: cytotoxicity in HepG2 cells; HepG2 CAGA-GFP viability, ATP luminescence, 18 h; 410,000 compounds, 0.76% hits; Potency, µM (top dose mostly 46.1 µM), actives largely listed as cytotoxic
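CellTiter-Glo luminescence gave cytotoxicity after 18 hours at 37 degrees C. The cells were HepG2 CAGA-GFP in 1% FBS DMEM, stimulated with 500 pg/mL TGF-beta after compound addition. %Activity was normalised to no-cell wells (complete cell-killing) and DMSO (no toxicity), and curves were fitted and classified.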
TGFb SMAD3 inh = TGF-b pathway inhibition; Potency, µM (series often up to 46.1 µM), hits mostly inhibitors; AID 588855; 410,000 compounds, 1.2% hits; HepG2 CAGA-GFP TGF-b/SMAD3 reporter, GFP fluorescence, 18 h; TGF-beta stimulated, 500 pg/mL final; also: nearly all actives have a fitted effect of over 65% in size
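HEPG2 CAGA-GFP cells (1000/well, DMEM with 1% FBS) were pre-incubated 2 h at 37 degrees C, given compound by pin tool, then stimulated with TGF-beta at 500 pg/mL final for 18 h before per-cell GFP fluorescence imaging.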
DT40 TDP1 no CPT = qHTS for Inhibitors of human tyrosyl-DNA phosphodiesterase 1 (TDP1): qHTS in cells in absence of CPT; AID 686978, 2013; 420,000 compounds, 15% hits; DT40 Tdp1-/- hTDP1 cells, no CPT, ATP luminescence, 48 h; Potency, µM (titrated, usually from 46.2 µM), actives largely listed as inhibitors; also: nearly all actives have a fitted effect of over 55% in size
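Camptothecin absent (DMSO only). Human TDP1-complemented DT40 knockout cells, 400 cells/well, 37 °C for minimum 48 hr; ATP measured via CellTiter-Glo, 30 min dark incubation, luminescence.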
Large screens that a line does not name were inactive; ! = not confirmed by another sample. A selection: hits, their analogues and other compounds. The true share with any hit is near 19%. Unless noted, calls follow the shape of the dose curve; as a rule, active = well fitted curve in the direction sought with a large enough effect; inconclusive = small, poorly fitted or top-dose-only effect, or another doubt; inactive = no such curve, though single readings can be large; an effect the other way counts as inactive or inconclusive.

CCOC(=O)[C@]12CCCC=C1N(Cc1ccccc1)C(=O)[C@H](CC(=O)N1CCC(c3ccccc3)CC1)C2	TDP1 cell CPT 16µM, DT40 TDP1 no CPT inconclusive (no result: ASM inhibitor, HepG2 viability, TGFb SMAD3 inh)
COCCC(=O)N1CCC(Oc2ccc(C(=O)NCc3nccn3C)cc2)CC1	none
O=C(c1ccc2c(=O)n(-c3ccccc3)c(=S)[nH]c2c1)N1CCN(c2ccccc2)CC1	TDP1 cell CPT 15µM, TGFb SMAD3 inh inconclusive, DT40 TDP1 no CPT 12µM
CC(CC(F)(F)F)N1CCC(n2nccc2NC(=O)CCOc2ccccc2)CC1 (stereo not given)	none
Cc1ccc(C(=O)Nc2cccc(S(=O)(=O)N3CCCCC3)c2)cc1[N+](=O)[O-]	IL1B secr inh inconclusive, TDP1 cell CPT 16µM, TGFb SMAD3 inh inconclusive, DT40 TDP1 no CPT inconclusive
CCN(CC(=O)Nc1cc(S(=O)(=O)N2CCCCC2)ccc1C)Cc1ccccc1	TDP1 cell CPT 21µM, DT40 TDP1 no CPT 18µM
CCOC(=O)C[C@@H]1OC[C@H](C)N1S(=O)(=O)c1ccc(C)cc1	DT40 TDP1 no CPT inconclusive (no result: ASM inhibitor, HepG2 viability, TGFb SMAD3 inh)
Cc1c(C(=O)O)[nH]c2c1C(=O)CC(c1ccccc1)C2 (stereo not given)	none
Nc1sccc1C(=O)NCc1ccccc1	DT40 TDP1 no CPT 15µM (no result: ASM inhibitor, HepG2 viability, TGFb SMAD3 inh)
COC(=O)/C(=C\c1cc(OC)c(OC)c(OC)c1)c1nc2ccccc2[nH]1	IL1B secr inh -99, TDP1 cell CPT inconclusive, DT40 TDP1 no CPT 16µM
CN=C1NN=C(c2cc(C)n(-c3c(C)n(C)n(-c4ccccc4)c3=O)c2C)CS1	none
CCn1c(C)nc2cc(C(=O)N/N=C/c3cccc(O)c3O)ccc21	TDP1 cell CPT 15µM, DT40 TDP1 no CPT 9.2µM
CC(=O)C1=CCC(c2ccco2)N(S(=O)(=O)c2ccc(C)cc2)C1 (stereo not given)	TDP1 cell CPT inconclusive, DT40 TDP1 no CPT inconclusive (no result: ASM inhibitor)
COc1ccc(/C=N/NS(=O)(=O)c2ccccc2)cc1OS(=O)(=O)c1ccc(C)cc1	TDP1 cell CPT inconclusive, DT40 TDP1 no CPT 18µM
CC(C)Cn1cc(NC(=O)N2CCN(c3cccc(C(F)(F)F)c3)CC2)c2ccccc2c1=O	TDP1 cell CPT 14.6µM, DT40 TDP1 no CPT 16.4µM (no result: ASM inhibitor, IL1B secr inh)
O=C(COc1ccc(Cl)cc1)Nc1ccccc1C(=O)NCc1cccnc1	TDP1 cell CPT inconclusive, DT40 TDP1 no CPT 23µM
Cc1ccccc1C(=O)Nc1ccc(-c2nnc(SC(C)C(=O)O)n2C)cc1 (stereo not given)	none
CC(=O)Nc1ccccc1-c1nc(CNC(=O)c2ccc(C)cc2)c(C)o1	DT40 TDP1 no CPT inconclusive (no result: ASM inhibitor, IL1B secr inh, HepG2 viability, TGFb SMAD3 inh)
Cc1cccc(N2CCN(c3ncnc4c3c(-c3ccccc3)cn4-c3ccccc3)CC2C)c1 (stereo not given)	TDP1 cell CPT inconclusive, TGFb SMAD3 inh inconclusive, DT40 TDP1 no CPT inconclusive (no result: ASM inhibitor, IL1B secr inh)
COc1ccc(CN2CC(=O)N3[C@H]4c5cc(C)ccc5OC[C@@H]4[C@H](c4ccccc4)[C@]3(C)C2=O)cc1	TDP1 cell CPT inconclusive, DT40 TDP1 no CPT 21µM
COc1ccc(/C(C)=N/NC(=O)c2ccncc2)cc1	none
Fc1ccc2[nH]c3c(NCc4ccco4)ncnc3c2c1	TDP1 cell CPT 7.08µM, TGFb SMAD3 inh inconclusive, DT40 TDP1 no CPT 8.91µM (no result: ASM inhibitor, IL1B secr inh)
CCOC(=O)c1c(C)n(-c2ccccc2)c2ccc(OCCN(C)C)cc12	IL1B secr inh -80.2, TDP1 cell CPT inconclusive, DT40 TDP1 no CPT inconclusive
O=C(c1ccc2c(c1)[nH]c(=S)n1c3ccccc3nc21)N1CCN(c2ncccn2)CC1	TDP1 cell CPT 21µM, DT40 TDP1 no CPT inconclusive

Source: PubChem BioAssay (National Center for Advancing Translational Sciences (NCATS))
